Assay results: PubChem BioAssay (NCATS)
Results filed as inconclusive are left out. Entries that show only a call come without a potency. Activity calls are given as the source filed them. The call rests on the fitted dose curve; in most records, active means well fitted inhibition curve with a large enough effect; inconclusive means small, poorly fitted or top-dose-only effect; inactive means flat fitted curve, though single readings scatter.

Key:
Test in all cases: qHTS profiling for inhibitors of Plasmodium falciparum proliferation (AID 504749); further: nearly all actives have a fitted effect of over 60% in size
Details in all cases: P. falciparum in erythrocytes, SYBR Green DNA, 72 h; series mostly up to 28.7 µM
CP266 = test system: CP266
Summary of the method: (§1)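 Three-day growth assay of blood-stage parasites in erythrocytes (0.3% parasitemia, 2.5% hematocrit) at 37 C, 5% CO2, quantified by SYBR Green DNA staining after overnight detergent lysis.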

CP268 = test system: CP268
Summary of the method: as §1

CP269 = test system: CP269
Summary of the method: as §1

CP286 = test system: CP286
Summary of the method: as §1

CP291 = test system: CP291
Summary of the method: as §1

CP297 = test system: CP297
Summary of the method: as §1

CP305 = test system: CP305
Summary of the method: as §1

CP315 = test system: CP315
Summary of the method: as §1

CP325 = test system: CP325
Summary of the method: as §1

CP329 = test system: CP329
Summary of the method: as §1
Potency means the concentration at half of the fitted maximal effect.

Row | SMILES | Potency (CP266) | Potency (CP268) | Potency (CP269) | Potency (CP286) | Potency (CP291) | Potency (CP297) | Potency (CP305) | Potency (CP315) | Potency (CP325) | Potency (CP329)
1 | O=[N+]([O-])C(Br)(CO)CO | inactive | inactive | inactive | inactive | inactive | inactive | inactive | inactive | inactive | inactive
2 | O=C1CC[C@@]2(O)C3Cc4ccc(O)c5c4C2(CCN3CC2CC2)[C@H]1O5 (stereo partly specified) | inactive | inactive | inactive | inactive | inactive | inactive | inactive | inactive | inactive | inactive
3 | C[C@H]1CC[C@@H]2[C@@H](C)[C@H]3[C@H](C[C@H]4[C@@H]5CC=C6CC(O[C@@H]7O[C@H](CO)[C@H](O)[C@H](O[C@@H]8O[C@H](CO)[C@@H](O)[C@H](O)[C@H]8O)[C@H]7O[C@H]7O[C@@H](C)[C@H](O)[C@@H](O)[C@H]7O)CC[C@]6(C)[C@H]5CC[C@]34C)N2C1 (stereo partly specified) | inactive | inactive | inactive | inactive | inactive | inactive | inactive | inactive | inactive | inactive
4 | CC(N)Cc1ccc(O)cc1 (stereo unspecified) | inactive | inactive | inactive | inactive | inactive | inactive | inactive | inactive | inactive | inactive
5 | CNC(C)C(O)c1ccc(O)cc1 (stereo unspecified) | inactive | inactive | inactive | inactive | inactive | inactive | inactive | inactive | inactive | inactive
6 | CCC1(c2ccccc2)C(=O)NC(=O)N(C(=O)c2ccccc2)C1=O (stereo unspecified) | inactive | inactive | inactive | inactive | inactive | inactive | inactive | inactive | inactive | inactive
7 | C[C@]12CCC(=O)C[C@@H]1CC[C@@H]1[C@@H]2CC[C@]2(C)[C@@H](O)CC[C@@H]12 | inactive | inactive | inactive | inactive | inactive | inactive | inactive | inactive | inactive | inactive
8 | C=CCN1CCC23c4c5ccc(O)c4O[C@H]2C(=O)CC[C@@]3(O)C1C5 (stereo partly specified) | inactive | inactive | inactive | inactive | inactive | inactive | inactive | inactive | inactive | inactive
9 | ClC=C(Cl)Cl | inactive | inactive | inactive | inactive | inactive | inactive | inactive | inactive | inactive | inactive
10 | O=[N+]([O-])c1ccc(F)c([N+](=O)[O-])c1 | inactive | inactive | inactive | inactive | inactive | inactive | inactive | inactive | inactive | inactive
11 | CNC(=O)OCC[N+](C)(C)C | inactive | inactive | inactive | inactive | inactive | inactive | inactive | inactive | inactive | inactive
12 | S=C=S | inactive | inactive | inactive | inactive | inactive | inactive | inactive | inactive | inactive | inactive
13 | O=[N+]([O-])c1ccccc1 | inactive | inactive | inactive | inactive | inactive | inactive | inactive | inactive | inactive | inactive
14 | ClC(Cl)(Cl)Cl | inactive | inactive | inactive | inactive | inactive | inactive | inactive | inactive | inactive | inactive
15 | CC(C)(O)C1C2OC(=O)C1C1(O)CC3OC34C(=O)OC2C14C (stereo unspecified) | inactive | inactive | inactive | inactive | inactive | inactive | inactive | inactive | inactive | inactive
16 | ClC1C(Cl)C(Cl)C(Cl)C(Cl)C1Cl (stereo unspecified) | inactive | inactive | inactive | inactive | inactive | inactive | inactive | inactive | inactive | inactive
17 | C#CC(C)(O)CC (stereo unspecified) | inactive | inactive | inactive | inactive | inactive | inactive | inactive | inactive | inactive | inactive
18 | O=C1CN(O)C(c2ccccc2)=c2cc(Cl)ccc2=N1 | inactive | inactive | inactive | inactive | inactive | inactive | inactive | inactive | inactive | inactive
19 | CC(=O)OO | inactive | inactive | inactive | inactive | inactive | inactive | inactive | inactive | inactive | inactive
20 | [O]=[Cr](=[O])([OH])[O][Cr](=[O])(=[O])[OH] | inactive | inactive | inactive | inactive | inactive | inactive | inactive | inactive | inactive | inactive
21 | CCC(N)Cc1c[nH]c2ccccc12 (stereo unspecified) | inactive | inactive | inactive | inactive | inactive | inactive | inactive | inactive | inactive | inactive
22 | CCC(C)(S(=O)(=O)CC)S(=O)(=O)CC | inactive | inactive | inactive | inactive | inactive | inactive | inactive | inactive | inactive | inactive

Row | SMILES | Potency (CP266) | Potency (CP268) | Potency (CP269) | Potency (CP286) | Potency (CP291) | Potency (CP297) | Potency (CP305) | Potency (CP315) | Potency (CP325) | Potency (CP329)
23 | [Cl-].[Cl-].[Hg+2] | inactive |  |  |  |  |  |  |  |  | 
24 | CCCC(C)(COC(N)=O)COC(=O)NC1CC1 (stereo unspecified) | inactive | inactive | inactive | inactive | inactive | inactive | inactive | inactive | inactive | inactive
25 | C[N+]1(C)C2CCC1CC(OC(=O)c1c[nH]c3ccccc13)C2 (stereo unspecified) | inactive | inactive | inactive | inactive | inactive | inactive | inactive | inactive | inactive | inactive
26 | O=C(CS(=O)C(c1ccccc1)c1ccccc1)NO (stereo unspecified) | inactive | inactive | inactive | inactive | inactive | inactive | inactive | inactive | inactive | inactive
27 | CCC1(C)CC(=O)NC(=O)C1 | inactive | inactive | inactive | inactive | inactive | inactive | inactive | inactive | inactive | inactive
28 | O=C(NC(=O)c1c(F)cccc1F)Nc1ccc(Cl)c(Oc2ncc(C(F)(F)F)cc2Cl)c1 | inactive | inactive | inactive | inactive | inactive | inactive | inactive | inactive | inactive | inactive
29 | CCC1(c2ccccc2)C(=O)NC(=O)NC1=O | inactive | inactive | inactive | inactive | inactive | inactive | inactive | inactive | inactive | inactive
30 | COC1=CC=C2[C@H]3Cc4ccc(OC)c5c4[C@@]2(CCN3C)[C@H]1O5 | inactive | inactive | inactive | inactive | inactive | inactive | inactive | inactive | inactive | inactive
31 | [N-]=[N+]=CC(=O)OCC(N)C(=O)O (stereo unspecified) | inactive | inactive | inactive | inactive | inactive | inactive | inactive | inactive | inactive | inactive
32 | O=C1C2CC=CCC2C(=O)N1SC(Cl)(Cl)Cl (stereo unspecified) | inactive | inactive | inactive | inactive | inactive | inactive | inactive | inactive | inactive | inactive
33 | O=S(=O)(O)c1cc(O)ccc1O | inactive | inactive | inactive | inactive | inactive | inactive | inactive | inactive | inactive | inactive
34 | Clc1ccc(C2(Cn3cncn3)OCCO2)c(Cl)c1 | inactive | inactive | inactive | inactive | inactive | inactive | inactive | inactive | inactive | inactive
35 | O=CC=O | inactive | inactive | inactive | inactive | inactive | inactive | inactive | inactive | inactive | inactive
36 | CNC1(c2ccccc2Cl)CCCCC1=O (stereo unspecified) | inactive | inactive | inactive | inactive | inactive | inactive | inactive | inactive | inactive | inactive
37 | CCNC(C)Cc1cccc(C(F)(F)F)c1 (stereo unspecified) | inactive | inactive | inactive | inactive | inactive | inactive | inactive | inactive | inactive | inactive
38 | O[C@H]1[C@H]2[C@H](O)CCCN2C[C@H]1O | inactive | inactive | inactive | inactive | inactive | inactive | inactive | inactive | inactive | inactive
39 | CCOC(=O)c1ccccc1C(=O)OCC | inactive | inactive | inactive | inactive | inactive | inactive | inactive | inactive | inactive | inactive
40 | CCON=O | inactive | inactive | inactive | inactive | inactive | inactive | inactive | inactive | inactive | inactive
41 | C[N+]1(C)CCCCC1COC(=O)C(O)(c1ccccc1)c1ccccc1 (stereo unspecified) | inactive | inactive | inactive | inactive | inactive | inactive | inactive | inactive | inactive | inactive
42 | CC(C)Nc1ccc(Nc2ccccc2)cc1 | 8.49 µM (active) | 10.7 µM (active) | 6.75 µM (active) | 8.91 µM (active) | 15.1 µM (active) | 4.78 µM (active) | 13.5 µM (active) | 4.78 µM (active) | 6.01 µM (active) | 6.01 µM (active)
43 | CC[N+](C)(CC)CCOC(=O)C(O)(c1ccccc1)c1ccccc1 | inactive | inactive | inactive | inactive | inactive | inactive | inactive | inactive | inactive | inactive
44 | O=c1[nH]c(=O)n(Cl)c(=O)n1Cl | inactive | inactive | inactive | inactive | inactive | inactive | inactive | inactive | inactive | inactive
